Experiment [1] can be described thus: Nuclear factor erythroid 2-related factor 2/antioxidant responsive element (Nrf2/ARE) small molecule agonists: qHTS cell viability counter screen in human keratinocytes (AID 1919968; active means well fitted curve in the direction sought with a large enough effect in the repeat runs; an effect the other way counts as inactive or inconclusive; further: nearly all actives have a fitted effect of over 55% in size; further: potency means the concentration at half of the fitted maximal effect). In outline: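 Cells of the KeratinoSens line were plated at 1,500 per well and left for 5 h before compound transfer from DMSO stocks. After a 23 h incubation (37 C, 5% CO2), CellTiter-Fluor was added. Signal was taken as fluorescence intensity 1 h later.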
For orientation: In qHTS, concentration-response curves come from the screen itself.

A short description of experiment [2]: Nuclear factor erythroid 2-related factor 2/antioxidant responsive element (Nrf2/ARE) small molecule agonists: luciferase reporter gene qHTS assay in human keratinocytes (AID 1919969). Further: nearly all actives have a fitted effect of over 35% in size. Further: potency means the concentration at half of the fitted maximal effect. For orientation: A reporter such as luciferase makes a cellular process visible.
Experiment [3] deals with KiSS-1 receptor (Homo sapiens) (UniProt Q969F8). The experiment in a line: Human kisspeptin (KISS1R) small molecule agonists, calcium flux assay in KISS1R-HEK293 cells (AID 1920064; active means well fitted curve in the direction sought with a large enough effect in the repeat runs; an effect the other way counts as inactive or inconclusive). In outline: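 Cell line: HEK293, stable human KISS1R. Dye loading 1 h at 37 C after 18 h culture. Read: kinetic fluorescence, 480/540 nm, 3 min at 1 s intervals.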
In general terms: A change in cytosolic calcium serves as a functional read-out for many receptors and channels.

Experiment [4] can be described thus: G protein-coupled receptor (GPCR) small molecule agonists, calcium flux assay: HEK293 wild type cell line counter screen (AID 1920065). A digest of the protocol: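 Tox21 10K compounds, 15 concentrations each in triplicate, pin-transferred in DMSO onto dye-loaded cells; kinetic read at 480/540 nm for 3 min, 1 s intervals.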
The nature of experiment [5]: p53 small molecule agonists, cell-based qHTS assay with human liver microsomes (AID 1963577). A digest of the protocol: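 In this qHTS, p53 response-element beta-lactamase cells receive test compound together with a microsome/NADPH activating system (0.5 mg/mL final each) and are incubated 16 h at 37 C before LiveBLAzer fluorescence detection.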
Experiment [6] can be described thus: p53 small molecule agonists, cell-based qHTS assay with human liver microsomes: qHTS cell viability counter screen (AID 1963579). Further: nearly all actives have a fitted effect of over 45% in size. Further: potency means the concentration at half of the fitted maximal effect. In outline:
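Metabolically activated exposure: compounds, human liver microsomes and NADPH (0.5 mg/mL final apiece) were added to p53RE-bla cells seeded 5 h earlier, left 16 h at 37 C, and then assessed for viability by CellTiter-Glo luminescence.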

Experiment [7] can be described thus: p53 small molecule agonists, cell-based qHTS assay with rat liver microsomes: qHTS cell viability counter screen (AID 1963580). Further: nearly all actives have a fitted effect of over 45% in size. Further: potency means the concentration at half of the fitted maximal effect. In outline: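 Luminescent ATP readout (CellTiter-Glo, 30 min at room temperature) reports viability of p53RE-bla HCT-116 cells after 16 h at 37 C with test compounds under metabolic activation by rat liver microsomes and NADPH at 0.5 mg/mL final each.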

A short description of experiment [8]: p53 small molecule agonists, cell-based qHTS assay: qHTS cell viability counter screen (AID 1963581). Further: nearly all actives have a fitted effect of over 45% in size. Further: potency means the concentration at half of the fitted maximal effect. A digest of the protocol: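 ATP content measured by luminescence in HCT-116 p53RE-bla cells treated 16 h at 37 C, same wells as the reporter screen.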
A short description of experiment [9]: p53 small molecule agonists, cell-based qHTS assay (AID 1963582; active means well fitted activation curve with a large enough effect in the signal ratio in the repeat runs, not every such curve was filed as active; the % refers to the signal ratio). A digest of the protocol:
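16 h compound exposure (37 C) of p53 response element–bla cells, preceded by 5 h recovery at 37 C/5% CO2; read-out via LiveBLAzer B/G FRET substrate, 2 h RT, fluorescence intensity.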

The target of experiment [10] is 5-hydroxytryptamine receptor 2A (Homo sapiens) (UniProt P28223). The experiment in a line: 5-hydroxytryptamine receptor 2A (HTR2A) small molecule antagonists, cell-based qHTS assay (AID 1963586). Further: nearly all actives have a fitted effect of over 45% in size. Further: potency means the concentration at half of the fitted maximal effect. A digest of the protocol: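 CHO cells stably expressing human HTR2A were plated for 18 h at 37 C, then loaded with calcium dye for 1 h. Compounds were preincubated 5 min at room temperature before DOI (4 nM solution) was added. Kinetic fluorescence was read for 3 min.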

Experiment [11] has the same target. Description: 5-hydroxytryptamine receptor 2A (HTR2A) small molecule agonists, cell-based qHTS assay (AID 1963587). Further: nearly all actives have a fitted effect of over 30% in size. In outline:
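HTR2A-CHO cells, plated 18 h at 37 C/5% CO2, dye-loaded 1 h at 37 C; compounds in DMSO added by pin tool (agonist mode). Intracellular calcium flux read as kinetic fluorescence on FDSS over 2 min at 1 s intervals.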

Experiment [12] concerns the target Muscarinic acetylcholine receptor M1 (Homo sapiens) (UniProt P11229). Description: Cholinergic receptor muscarinic 1 (CHRM1) small molecule antagonists, cell-based qHTS assay (AID 1963588). Further: nearly all actives have a fitted effect of over 40% in size. A digest of the protocol: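 Compounds were tested at 15 concentrations in three independent runs. Dye-loaded CHRM1-CHO cells were exposed 5 min at room temperature before stimulation by acetylcholine added at 50nM. Intracellular calcium was read kinetically on FDSS for 3 min.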

The target is the same in experiment [13]. The experiment in a line: Cholinergic receptor muscarinic 1 (CHRM1) small molecule agonists, cell-based qHTS assay (AID 1963589). Further: nearly all actives have a fitted effect of over 35% in size. Further: potency means the concentration at half of the fitted maximal effect. In outline: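 Homogeneous fluorescence calcium flux, agonist mode. Human M1-expressing CHO cells; compound dosed at 15 concentrations, three independent runs; signal sampled every 1 sec.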
The nature of experiment [14]: cAMP Responsive Elements (CRE) small molecule agonists, cell-based qHTS assay (AID 1963590). In outline: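 HEK 293T cells stably bearing CRE-bla were plated at 2,000 cells per well and rested 18 h. Compounds, positive controls or DMSO were added for 3 h at 37 C. LiveBLAzer B/G substrate was then loaded for 2 h at room temperature.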
Experiment [15] can be described thus: cAMP Responsive Elements (CRE) small molecule antagonists, cell-based qHTS assay (AID 1963591; active means well fitted inhibition curve with a large enough effect in the signal ratio in the repeat runs, not every such curve was filed as active; the % refers to the signal ratio). A digest of the protocol:
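First, CRE-bla HEK293T cells settled 18 h at 37 C. Next, compound and 0.25 uM final NKH477 were applied for 3 h. Last, LiveBLAzer B/G substrate was loaded for 2 h at room temperature.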

Experiment [16] addresses Beta-2 adrenergic receptor (Homo sapiens) (UniProt P07550). The experiment in a line: Adrenergic beta2 receptor (ADRB2) small molecule antagonists, cell-based qHTS assay (AID 1963592). Further: series mostly up to about 92 µM; nearly all actives have a fitted effect of over 50% in size. In outline: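 Assay format: CHO-ADRB2 cells, 18-20hr seeding at 37C/5% CO2, then compound plus 1nM isoproterenol agonist mix for 0.5hr RT. Homogeneous time-resolved fluorescence cAMP detection after 1hr, expressed as 665/615 nm ratio.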

Experiment [17] has as its target D(2) dopamine receptor (Homo sapiens) (UniProt P14416). Description: Dopamine D2 receptor (DRD2) small molecule agonists, cell-based qHTS assay (AID 1963594). Further: nearly all actives have a fitted effect of over 35% in size. A digest of the protocol: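 HEK293 cells stably expressing DRD2 were cultured 24 h at 37 C, then given Ro20-1724 (0.1 mM final) and compounds for 10 min at room temperature. NKH477 (200nM) was then added for 30 min. cAMP was read by HTRF.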

A short description of experiment [18]: p53 small molecule agonists, cell-based qHTS assay with rat liver microsomes (AID 1963578). In outline: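 Agonist mode in p53RE-bla reporter cells, with compounds co-incubated 16 h at 37 C alongside 0.5 mg/mL rat liver microsomes and 0.5 mg/mL NADPH (final), followed by a 2 h LiveBLAzer detection step.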
In experiment [19] the target is D(2) dopamine receptor (Homo sapiens) (UniProt P14416). Description: Dopamine D2 receptor (DRD2) small molecule antagonists, cell-based qHTS assay (AID 1963595; active means well fitted inhibition curve with a large enough effect in the signal ratio in the repeat runs, with a control signal flat; the % refers to the signal ratio; further: potency means the concentration at half of the fitted maximal effect). In outline:
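Antagonist mode in DRD2-HEK293 cells: after compound addition with 0.1 mM Ro20-1724, cells received quinpirole (12 nM) and NKH477 (200 nM) for 30 min at room temperature; HTRF cAMP read after 1 h detection.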

Unmarked numbers belong to inactive results. Results filed as inconclusive are left out. The source made the active and inactive calls. Unless noted, the call rests on the fitted dose curve.

Sequence of KiSS-1 receptor (Homo sapiens) (Q969F8 whole entry, looked up): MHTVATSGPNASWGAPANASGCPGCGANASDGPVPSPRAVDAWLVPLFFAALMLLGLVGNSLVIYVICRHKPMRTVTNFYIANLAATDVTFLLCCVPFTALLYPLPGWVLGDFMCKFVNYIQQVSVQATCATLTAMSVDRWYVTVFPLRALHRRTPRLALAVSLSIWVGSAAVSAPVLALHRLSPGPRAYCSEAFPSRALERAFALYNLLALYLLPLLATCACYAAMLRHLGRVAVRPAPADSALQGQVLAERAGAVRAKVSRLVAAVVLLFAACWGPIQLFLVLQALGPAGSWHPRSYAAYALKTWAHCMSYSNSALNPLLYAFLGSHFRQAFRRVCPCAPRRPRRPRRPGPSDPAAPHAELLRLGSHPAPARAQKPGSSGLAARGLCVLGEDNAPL
Sequence of D(2) dopamine receptor (Homo sapiens) (P14416 whole entry, looked up): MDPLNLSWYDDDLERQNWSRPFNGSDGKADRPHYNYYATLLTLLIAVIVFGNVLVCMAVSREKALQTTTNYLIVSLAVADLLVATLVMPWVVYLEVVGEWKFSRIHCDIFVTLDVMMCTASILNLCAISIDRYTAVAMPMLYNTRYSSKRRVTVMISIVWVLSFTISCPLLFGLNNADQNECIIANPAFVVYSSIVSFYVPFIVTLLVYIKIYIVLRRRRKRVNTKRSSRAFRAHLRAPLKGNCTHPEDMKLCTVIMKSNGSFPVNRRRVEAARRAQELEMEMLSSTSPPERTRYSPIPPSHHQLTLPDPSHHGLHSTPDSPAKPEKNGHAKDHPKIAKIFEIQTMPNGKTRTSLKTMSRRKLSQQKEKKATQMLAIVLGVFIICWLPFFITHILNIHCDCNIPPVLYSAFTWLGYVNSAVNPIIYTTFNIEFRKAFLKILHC
Sequence of Beta-2 adrenergic receptor (Homo sapiens) (P07550 whole entry, looked up): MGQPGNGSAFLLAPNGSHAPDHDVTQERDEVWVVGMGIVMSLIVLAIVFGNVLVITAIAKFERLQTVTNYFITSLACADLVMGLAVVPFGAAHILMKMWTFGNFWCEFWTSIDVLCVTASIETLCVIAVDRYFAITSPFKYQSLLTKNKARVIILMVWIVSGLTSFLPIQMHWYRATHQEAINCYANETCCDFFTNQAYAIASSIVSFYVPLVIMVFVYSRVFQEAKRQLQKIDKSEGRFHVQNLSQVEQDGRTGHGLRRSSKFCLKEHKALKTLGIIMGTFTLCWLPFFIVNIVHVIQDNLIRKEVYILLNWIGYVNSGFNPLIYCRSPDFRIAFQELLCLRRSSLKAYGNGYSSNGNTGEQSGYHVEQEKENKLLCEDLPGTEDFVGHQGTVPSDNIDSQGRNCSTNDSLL
Sequence of Muscarinic acetylcholine receptor M1 (Homo sapiens) (P11229 whole entry, looked up): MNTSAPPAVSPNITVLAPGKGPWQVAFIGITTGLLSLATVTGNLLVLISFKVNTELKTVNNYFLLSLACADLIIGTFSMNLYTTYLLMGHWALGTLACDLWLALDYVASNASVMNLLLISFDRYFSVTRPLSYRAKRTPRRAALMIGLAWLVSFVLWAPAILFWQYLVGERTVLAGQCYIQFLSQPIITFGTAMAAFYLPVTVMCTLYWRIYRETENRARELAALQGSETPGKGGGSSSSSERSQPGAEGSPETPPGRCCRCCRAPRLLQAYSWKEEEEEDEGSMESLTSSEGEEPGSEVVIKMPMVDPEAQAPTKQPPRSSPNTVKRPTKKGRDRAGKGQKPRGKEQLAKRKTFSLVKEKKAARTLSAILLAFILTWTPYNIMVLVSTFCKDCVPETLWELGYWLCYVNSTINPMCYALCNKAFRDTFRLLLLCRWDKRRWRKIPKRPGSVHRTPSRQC
Sequence of 5-hydroxytryptamine receptor 2A (Homo sapiens) (P28223 whole entry, looked up): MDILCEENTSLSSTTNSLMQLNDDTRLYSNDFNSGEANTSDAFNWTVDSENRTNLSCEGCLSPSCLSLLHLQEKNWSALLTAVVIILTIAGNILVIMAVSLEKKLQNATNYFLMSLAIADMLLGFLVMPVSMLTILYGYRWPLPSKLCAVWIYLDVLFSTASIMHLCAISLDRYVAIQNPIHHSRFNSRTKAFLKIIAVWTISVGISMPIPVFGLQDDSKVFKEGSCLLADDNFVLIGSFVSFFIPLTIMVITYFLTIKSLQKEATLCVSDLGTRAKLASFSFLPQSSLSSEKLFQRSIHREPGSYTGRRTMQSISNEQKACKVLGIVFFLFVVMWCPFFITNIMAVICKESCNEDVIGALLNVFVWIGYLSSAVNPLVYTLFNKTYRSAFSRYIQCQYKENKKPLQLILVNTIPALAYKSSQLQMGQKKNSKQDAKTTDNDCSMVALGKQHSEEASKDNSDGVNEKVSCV

In the case of `CC(C)(C)c1ccc(OP(=O)(Oc2ccccc2)Oc2ccccc2)cc1`, the Potency result in experiment [1], in [2], in [3], in experiment [4], in experiment [5] and in experiment [6] was “inactive” each time. In addition, the Potency result in [7], in [8], in experiment [9], in [11], in [12] and in experiment [13] was “inactive” in each case. Also, the Potency entry in experiment [14], in experiment [15] and in experiment [16] was “inactive” throughout. Besides, in [10], the Potency is 8.45 µM (active).
As for `C=CC(=O)NCNC(=O)C=C`, the Potency entry in experiment [1], in [3], in experiment [4], in experiment [10], in [11] and in experiment [12] was “inactive” in each case. Moreover, the Potency result in experiment [13], in experiment [14], in experiment [16] and in experiment [17] was “inactive” in each case. Further, the Potency in experiment [2] is 61.1 µM (active).
`COc1nn(C(=O)NS(=O)(=O)c2ccccc2OC(F)(F)F)c(=O)n1C`: the Potency result in experiment [1], in [2], in experiment [3], in experiment [4], in [6] and in experiment [7] was “inactive” in each case. The Potency entry in experiment [8], in [10], in experiment [12], in experiment [14], in [15] and in experiment [16] was “inactive” throughout. In addition, the Potency result in [17] was “inactive”.
As to `CN1CCN(C(=O)O[C@H]2c3nccnc3C(=O)N2c2ccc(Cl)cn2)CC1`, the Potency result in [1], in experiment [2], in [3], in experiment [4], in experiment [5] and in experiment [18] was “inactive” each time. The Potency result in [8], in [9], in experiment [11], in [12], in experiment [13] and in experiment [15] was “inactive” throughout. The Potency result in experiment [16], in experiment [17] and in experiment [19] was “inactive” in each case.
In the case of `O=C(O)C(Br)(Br)Br`, the Potency result in experiment [1], in [2], in experiment [3], in [4], in [6] and in [7] was “inactive” each time. The Potency entry in experiment [8], in experiment [10], in experiment [11], in [12], in experiment [13] and in experiment [14] was “inactive” in each case. In addition, the Potency entry in [15], in [16], in experiment [17] and in experiment [19] was “inactive” throughout.
Take `CC(=O)C(Cl)(Cl)Cl`: the Potency in experiment [1] was 16.6 µM (active); in [2], 20.9 µM (active); in [8], 24.8 µM (active). The Potency result in [3], in experiment [5], in experiment [18], in experiment [6], in [9] and in experiment [11] was “inactive” in each case. The Potency result in [13] and in experiment [17] was “inactive” each time.
On to `CC(C)(C)NCC(O)c1cc(Cl)c(N)c(Cl)c1` (stereo not drawn), for which the Potency entry in [1], in [2], in experiment [4], in [5], in [18] and in experiment [6] was “inactive” throughout. In addition, the Potency result in experiment [7], in [9] and in experiment [15] was “inactive” in each case. In [19], the Potency is 0.0021 µM (active).
Regarding `CC(O)C(=O)[O][Hg][c]1ccccc1` (stereo not drawn), the Potency in experiment [1] is 1.72 µM (active); in experiment [2], 0.864 µM (active); in [6], 3.63 µM (active); in [7], 8.14 µM (active); in [8] it was 2.89 µM (active); in [13], 54.9 µM (active). Moreover, in experiment [19], the Potency was 2.73 µM (active). For the same compound, the Potency result in [4], in experiment [5], in experiment [18], in experiment [10] and in experiment [12] was “inactive” each time.
Take `Cc1ccc(OP(=O)(Oc2ccccc2)Oc2ccccc2)cc1`: the Potency result in experiment [1], in experiment [2], in experiment [3], in [4], in [6] and in experiment [7] was “inactive” throughout. In addition, the Potency entry in experiment [8], in [10], in experiment [11], in experiment [12], in experiment [13] and in experiment [15] was “inactive” throughout. The Potency entry in experiment [16] and in experiment [17] was “inactive” in each case.

The record behind these values is PubChem BioAssay (Tox21).
